Screens as filed in PubChem.
The list is not random: actives were taken first. Their share in the collection is about 11%.
L3MBTL1 inh – L3MBTL1 (human) inhibition; Q9Y468; AlphaScreen L3MBTL1–H3K9me1 peptide binding; Potency, µM (titrated, usually from 57.1 µM), without a hit: top-dose activity, negative = inhibition, most hits filed as inhibitors; actives 0.66% (n = 230,000); note: % is set by controls: 0 for no effect and ±100 for the full control effect; nearly all actives have a fitted effect of over 60% in size
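Displacement of a biotinylated histone H3(1-15) peptide monomethylated at Lys9 (75 nM) from L3MBTL1 (50 nM) was measured by AlphaScreen after a 30 min room-temperature compound incubation; cefsulodin titration served as intraplate control.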
HP1b chromo inh – HP1-beta chromodomain-methylated histone interaction inhibition; P83916; AlphaScreen HP1-beta / biotin-H3K9me3 peptide binding; Potency, µM (doses to about 114 µM), inactives show at the highest dose activity change, negative = inhibition, hits mostly inhibitors; actives 0.56% (n = 390,000); note: nearly all actives have a fitted effect of over 70% in size
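AlphaScreen: HP1-beta (50 nM) preformed 30 min with biotin-H3(1-18)K9me3 peptide (50 nM) in PBS pH 7.4, 0.01% Tween-20. Compound added for 30 min at RT, then streptavidin donor/nickel chelate acceptor beads (10 ug/mL) for 30 min.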
JMJD2A Tudor inh – JMJD2A Tudor domain (human) inhibition. O75164. AlphaScreen JMJD2A-Tudor / H3K4me3 peptide binding. Potency, µM (titrated, usually from 114 µM), for inactives: at the top dose activity change, negative = inhibition, most hits filed as inhibitors. actives 4.4% (n = 390,000); note: % is set by controls: 0 for no effect and ±100 for the full control effect; nearly all actives have a fitted effect of over 50% in size
BAZ2B block – BAZ2B (human) inhibition; AlphaScreen BAZ2B-H3K14Ac peptide displacement; Potency, µM (highest dose often 114 µM), for the others: at the highest dose activity change, negative = inhibition, actives largely listed as inhibitors; actives 4.4% (n = 360,000); AID 504333; note: % is set by controls: 0 for no effect and ±100 for the full control effect; nearly all actives have a fitted effect of over 60% in size
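In this displacement format the biotinylated H3(5-23) peptide acetylated at Lys14 serves as ligand at 50 nM, with BAZ2B at 50 nM in PBS pH 7.4 containing 0.01% Tween-20. Donor and acceptor beads are 10 ug/mL final.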
G9a block – inhibitors of human histone lysine methyltransferase G9a; AID 504332; actives 8.8% (n = 350,000); Q96KQ7; G9a H3K9 monomethylation, AlphaScreen, 2 h; Potency, µM (top dose mostly 102 µM), inactives show top-dose activity, negative = inhibition, actives largely listed as inhibitors; note: % is set by controls: 0 for no effect and ±100 for the full control effect; nearly all actives have a fitted effect of over 75% in size
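G9a (20 nM) was preincubated 15 min with compound, then reacted 2 h at room temperature with 500 nM biotin-H3K9 peptide and 20 µM SAM. Monomethyl-H3K9 detected by AlphaScreen using anti-H3K9me1 antibody.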
* = called active by the depositor; ? = inconclusive; / = not tested or not shown; [ ] = remark or other dose. Calls come from the whole dose curve; as a rule, active = well fitted inhibition curve with a large enough effect; inconclusive = small, poorly fitted or top-dose-only effect; inactive = no such curve, though single readings can be large or run the other way. Potency is the fitted concentration of half-maximal effect.

SMILES	L3MBTL1 inh	HP1b chromo inh	JMJD2A Tudor inh	BAZ2B block	G9a block
COc1cc(CNc2ccccc2SC)ccc1O	-1%	0%	35µM*	?	?
O=C1c2ccccc2C(Nc2ccc3c(c2)OCO3)N1Cc1ccco1 (stereo unspecified)	-7%	?	56µM*	45µM*	10µM*
O=C(CSc1ncnc2sc3c(c12)CCCC3)c1ccco1	-4%	45%	-31%	12%	34%[59 µM]
COc1cnc(-c2ccccn2)nc1Sc1c(Cl)cccc1Cl	-20%	19%	-40%	-7%	6%[12.7 µM]
O=[N+]([O-])c1ccc(-c2nc(-c3cccs3)c(-c3cccs3)[nH]2)cc1	?	?	20µM*	-4%	/
CCOc1ccc(NC(=O)CN2CCN(c3ccc(F)cc3)CC2)cc1	/	11%	?	-23%	15%
O=C(c1cc(-c2ccccc2)nn1CC1CC(c2cccnc2)=NO1)N1CCOCC1 (stereo unspecified)	/	24%	?	/	/
COc1ccc(S(=O)(=O)N(Cc2ccccc2)c2ccccc2C(=O)Nc2ccccc2C(=O)NCc2ccco2)cc1	-3%	-2%	-26%	-6%	-3%
O=C(Nc1cccc([N+](=O)[O-])c1)NC1CCS(=O)(=O)C1 (stereo unspecified)	/	32%	6%	8%	59%
COc1ccc(NC(=O)c2ccc3c(c2)CCN3S(=O)(=O)c2ccc(C)cc2)cc1Cl	/	4%	-10%	-5%	-24%[59 µM]
O=C1/C(=C/c2ccc(F)cc2)SC(=S)N1CC(=O)N1CCCCC1c1cccnc1 (stereo unspecified)	/	21%	?	?	40µM*
Cc1ccccc1-n1c(C)cc(/C=N/Nc2ccc([N+](=O)[O-])cn2)c1C	/	42%	-14%	-33%	?
O=C(NCCOC(=O)C1COc2ccccc2O1)c1cccnc1 (stereo unspecified)	9%	23%	40µM*	?	50µM*
O=[N+]([O-])c1cc(/C=N/n2c(-c3cccnc3)n[nH]c2=S)ccc1Cl	?	-8%	40µM*	?	1.3µM*
COc1ccc(S(=O)(=O)N2CCN(C(=O)C3CC3)CC2)cc1Br	36%	34%	-1%	33%	?
Cc1ccc(C)n1-c1sc2c(c1C(=O)O)CCCC2	?	?	22µM*	?	45µM*
COc1ccc(-c2ccc(=O)n(CC(=O)Nc3ccccc3C(F)(F)F)n2)cc1	/	13%	-5%	4%	0%[59 µM]
COc1ccccc1C1C=C(c2ccc(Cl)cc2)Nc2nc(NS(C)(=O)=O)nn21 (stereo unspecified)	4%	/	/	3%	50µM*
CCC(CC)C(=O)Nc1nnc(S(=O)(=O)N(C)c2cc(C)cc(C)c2)s1	/	27%	-15%	?	-36%[59 µM]
N#Cc1nc(-c2ccc(F)cc2)oc1N1CCCCC1	/	?	?	?	13µM*
Cn1c(/C=N/Nc2nc3ccccc3[nH]2)nc2ccccc21	-28%	21%	?	32µM*	-42%
CC1(C2(O)CCCCC2)NCCc2ccccc21 (stereo unspecified)	6%	71µM*	0.89µM*	35µM*	32µM*
C/C(=N\NC(=O)c1cccc(N/N=C(\C)c2ccccc2)c1)c1ccccc1	-9%	-6%	-28%	-24%	2.8µM*
COc1ccc(CN2CCN(Cc3cccc(Oc4ccccc4)c3)CC2)c(OC)c1OC	/	25µM*	4µM*	20µM*	45µM*
CC(=O)Nc1ccc(SCCCC(=O)c2ccccc2)cc1	/	25%	-19%	-20%	45µM*
SMILES	L3MBTL1 inh	HP1b chromo inh	JMJD2A Tudor inh	BAZ2B block	G9a block
COc1ccc(NC2c3ccccc3C(=O)N2Cc2ccco2)cc1OC (stereo unspecified)	-7%	-10%	?	?	?
Cc1cccc(N2CCN(C(=O)C3CCN(S(=O)(=O)c4cccs4)CC3)CC2)c1C	/	18%	0%	-1%	6%[59 µM]
CCc1ccc(CNc2ccc3c(c2)ncn3C)cc1	-8%	?	?	45µM*	3.2µM*
COCCN1C(=O)C(O)=C(C(C)=O)C1c1ccc(F)cc1 (stereo unspecified)	-5%	1%	40µM*	79µM*	?
CCc1nc2ccc(C(=O)Nc3ccc(NC(C)=O)cc3)cc2nc1CC	-1%	3%	-14%	5%	-11%[59 µM]
O=C(CCCN1C(=O)/C(=C\c2cccs2)SC1=S)Nc1cc([N+](=O)[O-])ccc1O	/	0%	-18%	?	-17%
Cn1c(CN(O)S(=O)(=O)c2ccc(Cl)cc2)nnc1C(F)(F)F	/	32%	0%	-6%	10µM*
Cc1ccc(C2=NN(C3=NN=C(N)Cc4ncnn43)C(O)(C(F)(F)F)C2)cc1 (stereo unspecified)	-16%	40%	-2%	9%	42%
CCOC(=O)C1CCN(Cc2ccc(F)c(F)c2)CC1	/	?	5.6µM*	?	28µM*
CC(=O)c1c(C)nn(CCC(=O)O)c1C	-16%	?	40µM*	-3%	-41%
Cc1ccc(Cl)c(OCCN2CCc3ccccc3C2)c1	11%	43%	1%	5%	/
COc1cc(C2c3sc(=O)[nH]c3SC3C(=O)N(c4ccc(C)cc4)C(=O)C32)ccc1O (stereo unspecified)	-15%	1%	-32%	?	?
CCOC(=O)c1cccc(NC(=S)NC(=O)c2cccnc2)c1	-2%	31%	-8%	-19%	50µM*
CCOC(=O)c1ccc(OC(=O)c2cn(-c3ccc(C)cc3)c(=O)c3ccccc23)cc1	/	28%[57 µM]	-11%	4%	-5%[59 µM]
CN(C)c1cccc(C(=O)NC2CCCCCC2)c1	-1%[11.4 µM]	11%	?	-34%	8.9µM*
CCOC(CCNC(=O)c1cc(-c2cccs2)nc2ccccc12)OCC	/	44%	12%	0%	8%
O=C(CN1CCN(c2ccc(Cl)cc2)CC1)Nc1ccc(F)cc1	-11%	31%	-19%	-12%	-1%[12.7 µM]
C=CCn1c(-c2cc(OC)cc(OC)c2)n[nH]c1=S	8%	26%	32µM*	13%	?
CN1CCN(C(=S)c2cn(CCOc3ccccc3F)c3ccccc23)CC1	-7%	?	50µM*	?	35µM*
